# Laboratory results from ChEMBL document CHEMBL3988442, “University of Dundee, Small-Polar-MMV Screening Library” (2021).
# Screen size: about 69,000 compounds; about 420 (0.61%) showed an effect of 50% or more. Shown is part of a subset that was picked to be rich in strong results.
# Target: T1, Histidine--tRNA ligase (Leishmania infantum) (UniProt A4I591)
# T1 sequence (whole entry): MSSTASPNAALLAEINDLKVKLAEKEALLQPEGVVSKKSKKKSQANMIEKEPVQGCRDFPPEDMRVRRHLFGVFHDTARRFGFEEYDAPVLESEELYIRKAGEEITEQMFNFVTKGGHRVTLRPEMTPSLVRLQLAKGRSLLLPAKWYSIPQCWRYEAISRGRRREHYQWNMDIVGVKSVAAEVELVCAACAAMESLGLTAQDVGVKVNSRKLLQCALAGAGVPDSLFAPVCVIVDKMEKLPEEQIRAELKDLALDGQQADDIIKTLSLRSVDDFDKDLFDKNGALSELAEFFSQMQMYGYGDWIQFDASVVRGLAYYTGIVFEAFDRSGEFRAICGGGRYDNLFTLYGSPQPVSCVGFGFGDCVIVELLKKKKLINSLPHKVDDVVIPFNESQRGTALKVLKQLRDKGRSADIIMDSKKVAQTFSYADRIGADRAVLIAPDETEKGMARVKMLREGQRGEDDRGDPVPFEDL
# Assay: Leishmania infantum Histidine tRNA synthetase (LdHisRS)
# Assay type: functional
# Parameters: scale not given: in the data most compounds retested in dose-response had high values
# Conditions: 30 µM
row,Compound,Percent Effect [%]
1,O=C(N1CCOCC1)[C@@]12CCO[C@@H]1CCN(C1CCCCC1)C2,20.5
2,O=C1CC[C@]2(CC[C@@H](NCc3ccsc3)CC2)N1Cc1ccccc1,25
3,Cn1cccc(NC(=O)N2CCC(Cc3ccccc3)C2)c1=O (stereo unspecified),106
4,CC(=O)Nc1ccc(CN(C)Cc2snnc2C)cc1,16.3
5,COc1ccccc1C1(CNc2nnc(C)c(C)c2C#N)CCOCC1,37
6,FC1(F)CCN(Cc2cccnc2)CC12CCN(c1ccccn1)C2 (stereo unspecified),19.6
7,COc1ccc(CNC(=O)c2ccc(=O)n(C)c2)cc1C,-2.08
8,Cc1cc(=O)n(C)cc1NC(=O)Cc1cccc(F)c1,68.5
9,CN(C)C(=O)CO[C@H]1CN(Cc2ccccc2)[C@@H]2CCCO[C@H]12,20.6
10,CN(C)C(=O)[C@H]1C[C@H]2OCC[C@H]2N(Cc2ccc3c(c2)OCO3)C1,29.4
11,CO[C@@H]1CC[C@H]2[C@H]1OCCN2C(=O)c1ccc(C)nc1,7.02
12,Cn1cc(NC(=O)Nc2ccccn2)cc(Cl)c1=O,121
13,CC(C)Oc1ncccc1CNC(=O)N1CCC1c1ccccc1 (stereo unspecified),16.8
14,NC(=O)c1ccc(N2CCCCC2)c(NC(=O)c2cc(Br)ccc2Cl)c1,80.7
15,Cc1cc(N2CCC(Cc3ccccc3)CC2)ncn1,21.4
16,O=C(c1cccnc1)N1C[C@@H]2CC[C@H](C1)N(Cc1ccc(F)cc1Cl)C2,7.2
17,Cc1noc(C(C)Nc2ccc3oc(C(C)C)nc3c2)n1 (stereo unspecified),106
18,c1ccc(-c2cc(CN3C[C@@H]4CC[C@H](C3)N(CC3CCC3)C4)on2)cc1,51.7
19,Cc1cccc(S(=O)(=O)N2CC[C@H]3CO[C@H](CN(C)C)[C@H]3C2)c1,0.917
20,CC(C)(C)SCCN1CC(=O)N2CC[C@@H](O)C[C@H]2C1=O,10.6
21,CCc1ccc(NC(=O)N2C[C@H]3CC[C@@]4(N=C(C)N(C)C4=O)[C@H]3C2)cc1,24.7
22,CS(=O)(=O)c1ccc(CN2C[C@H]3CC[C@@H]2CN(c2ncccn2)C3)cc1,15
23,NC(=O)C1=NC2=NS(=O)(=O)c3ccccc3N2N1Cc1ccccc1Cl,37.1
24,COc1ccc(CC(=O)N(C)c2cccnc2N(C)C)c(Cl)c1,57.1

row,Compound,Percent Effect [%]
1,Cc1nc([C@@H]2C[C@@H]3CCN(C(=O)c4ccsc4)C[C@H]3O2)no1,0
2,Fc1cnc(N2C[C@H]3CCC[C@@]3(COc3ccccn3)C2)nc1,0
3,Cc1nn(C)c(C)c1-c1cc(-c2cnn(C)c2C2CC2)c(C#N)c(N)n1,19
4,Nc1cccnc1N1CCN(c2ccccc2)CC1,8.33
5,O=C(Nc1c(N2CCCC2)cccc1N1CCCC1)c1cnsn1,15.4
6,COCC(O)CNc1cncc(Br)c1 (stereo unspecified),60.3
7,CN(C)CCN1CCO[C@@H]2CCN(C(=O)c3cccn3C)CC[C@H]21,52.8
8,Cc1nnsc1CNC(=O)Nc1cccc(N2CCN(C)C2=O)c1,11.8
9,O=S(=O)(c1cccs1)N1CCN2C[C@H](OCC3CC3)C[C@H]2C1,10.5
10,O=C(Nc1ccc2c(ccn2CCN2CCOCC2)c1)c1ccncc1,25.7
11,CC(C)c1ccc(C(CN)N2CCc3sccc3C2)cc1 (stereo unspecified),17.8
12,COc1ccc(NC(=O)N2CCCC2c2ccncc2)cn1 (stereo unspecified),13.2
13,Cc1ccc(CN2CC[C@H]3C(=O)N(Cc4cccnc4)CCO[C@H]3C2)o1,5.88
14,CC(C)(C)C(=O)N1CCC(COCc2ccccc2)C1 (stereo unspecified),8
15,CN(CCCOc1ccccc1Cl)C(=O)CN1CCCCCC1=O,21.2
16,c1coc(CN2CCO[C@H]3[C@@H](OCC4CC4)CC[C@@H]32)c1,9.62
17,COc1ccc(-n2cc(CCO)cn2)cc1C(N)=O,34.2
18,Cc1ccncc1C(=O)N1C[C@H]2CN(CC3CCC3)C[C@@]2(C(=O)O)C1,-1.64
19,Cc1ccc(CN2C[C@@H](OCc3csc(C)n3)[C@H]3COC[C@H]32)s1,21
20,CC(NC(=O)c1coc(COc2cccc(F)c2)n1)c1nnc(N)s1 (stereo unspecified),54
21,CS(=O)(=O)NC[C@@H]1OC[C@H]2CN(C(=O)c3ccc[nH]3)CC[C@H]21,-383
22,CC(C)c1n[nH]c(C(=O)Nc2ccccn2)c1Br,0
23,CC(=O)N1C[C@@H]2CN(S(=O)(=O)C3CC3)CCO[C@@H]2C1,10
24,COc1cccn(CC(=O)N(C)CCSC)c1=O,32

row,Compound,Percent Effect [%]
1,O=C(Nc1ccc(CCN2CCSCC2)cc1)NC1CC1,16.4
2,COc1ccccc1-c1ccccc1CC1(C(=O)O)CCNCC1,2.84
3,Cc1nc(-c2cc(Cl)c3c(c2)CC(CN)O3)c[nH]1 (stereo unspecified),40.5
4,COCCCN1C(=O)CC[C@H]2CN(Cc3ncc[nH]3)CC[C@H]21,-49.3
5,CCc1ccc(-c2c(C)c(-c3cnn(C)c3)nc(N)c2C#N)o1,19.7
6,CNc1cc(C)nc(-c2cc(NC)nc3[nH]ccc23)n1,-2.04
7,CCN1C(=O)CC[C@@H]2[C@H]1CCN2S(=O)(=O)Cc1ccc(C)cc1,8.06
8,COc1cccn(CC(=O)N2CCCC3(CCCCC3)C2)c1=O,110
9,CC(C)N(C(=O)Cn1c(-c2ccco2)cc2cccnc21)C(C)C,20.1
10,Cc1nc(CN2CCO[C@H]3[C@H](OCC(=O)N(C)C)CC[C@@H]32)cs1,-9.73
11,CN(C)C(=O)N1C[C@H](Oc2ccccn2)[C@H]2OCCC[C@H]21,8.74
12,CCSCCC(C)NC(=O)Nc1cccn(C)c1=O (stereo unspecified),29.5
13,COc1ccc(CN2C[C@@H]3OCCN(CCN(C)C)[C@@H]3C2)cc1,15.6
14,Cn1ccc(C(=O)N2C[C@H]3CCC[C@@]3(COCc3cccnc3)C2)n1,7.96
15,CN1[C@H]2CC[C@@H]1CN(C(=O)c1sccc1S(N)(=O)=O)CC2,-12.7
16,Cc1ccc(F)cc1CC(=O)N1CC[C@@]2(O)CCNC[C@H]2C1,4.92
17,O=C(c1ccc2nccnc2c1)N1CCN(CCO)[C@@H]2CS(=O)(=O)C[C@@H]21,3.97
18,O=C(c1cc(-c2ccco2)nc2c(Cl)cccc12)N1CC[C@H]2CNC[C@H]21,40
19,Cc1cc(N2CCOCC2)ccc1NC(C)c1nc(C(C)(C)C)no1 (stereo unspecified),28.3
20,O=C(N1CCOCC1)[C@@]12CCO[C@@H]1CCN(CC1CCCCC1)C2,-3.88
21,O=C(c1ncccn1)N1C[C@@H]2COC[C@]2(c2nnc(C3CC3)o2)C1,20.6
22,COc1cccc(CN(C)C(=O)CN2CC(n3nc(C)cc3C)C2)c1,62.9
23,CCN1C(=O)C[C@@H]2[C@@H]1CCN2S(=O)(=O)c1cccc(C)c1,0
